High-throughput results as filed in PubChem.
In the library only some 3.6% were active in any assay of this set; here they are far more common.
TRHR agonist = activates the human TRH receptor. TRHR cells, calcium flux fluo-8, FDSS agonist mode. activation, % at 2 µM. 0.18% of 360,000 active. AID 493084; further: 0% is about no effect
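Read-out: compound-evoked intracellular calcium rise in TRHR cells, fluo-8 dye, kinetic FDSS fluorescence at 1 s/cycle following a 10-cycle baseline. Cells cultured overnight before dye loading (30 min–1.5 h, RT).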
LDHA block = LDHA (human) enzyme inhibition; P00338; purified LDHA, NADH/diaphorase-resazurin fluorescence; active compounds read low; activity change, % (values are at about 110 or 230 µM); 0.15% of 480,000 active; AID 1347041; in the data active means activity change below about -30%;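 further: plate controls were DMSO wells for no effect and wells without enzyme for full effect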
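LDH5 2 nM; NADH 0.06 mM, pyruvate 0.2 mM; 200 mM Tris pH 7.4, EDTA, Tween-20; 5 min RT. Detection: diaphorase 0.133 mg/mL + resazurin 37 µM, fluorescence ex540/em590 at 0 and 20 min; normalized to enzyme-free and DMSO wells.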
TRHR PAM = TRH receptor (human) allosteric enhancement | P34981 | enhancement, % at 2 µM | TRHR cells, fluo-8 calcium fluorescence, EC20 TRH enhancement | AID 493056 | 0.66% of 360,000 active; in the data active means enhancement above about 30%; further: 0% is about no effect
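Enhancer read-out: after compound pinning and an initial kinetic agonist-mode read, an EC20 of TRH (10 nM final) was injected and fluo-8 calcium signal (Ex 480/Em 530) followed at 1 s/cycle for 100 cycles in TRHR-expressing cells.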
D1 antag = human D1 dopamine receptor antagonism; P21728; HEK293 TREx D1 cells, calcium flux, dopamine EC80; active compounds read low; activity change, negative = inhibition, % at 10 µM; 3.2% of 360,000 active; in the data active means activity change below about -30%; further: on the % scale 0 is the no-effect control and ±100 the full control effect
Target sequence (P21728 whole entry, looked up): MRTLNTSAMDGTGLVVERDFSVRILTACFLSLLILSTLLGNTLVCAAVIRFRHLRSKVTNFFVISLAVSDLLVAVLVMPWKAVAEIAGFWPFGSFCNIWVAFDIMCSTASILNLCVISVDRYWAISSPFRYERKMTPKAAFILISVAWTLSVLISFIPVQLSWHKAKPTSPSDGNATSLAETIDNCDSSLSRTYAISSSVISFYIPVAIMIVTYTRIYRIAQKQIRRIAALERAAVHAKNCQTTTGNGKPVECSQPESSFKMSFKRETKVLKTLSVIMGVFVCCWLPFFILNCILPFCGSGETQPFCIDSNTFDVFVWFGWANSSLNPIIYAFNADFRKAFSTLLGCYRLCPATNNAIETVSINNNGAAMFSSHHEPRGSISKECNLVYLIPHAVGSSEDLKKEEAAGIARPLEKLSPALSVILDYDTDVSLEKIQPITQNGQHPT
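Tetracycline-induced HEK293 T-REx cells with force-coupled D1 receptor were loaded with a no-wash calcium dye. Compound was added after a 10 s baseline and read kinetically for 180 s; EC80 dopamine was then added and calcium flux followed another 180 s.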
D1 potentiator = potentiators of human D1 dopamine receptor; AID 504651; potentiation, % at 10 µM; HEK293 TREx D1 cells, calcium flux, dopamine EC20 potentiation; P21728; 0.036% of 360,000 active; in the data active means potentiation above about 30%; further: 0% is about no effect
D1 agonist = human D1 receptor agonism; P21728; HEK293 T-REx D1 cells, calcium flux, agonist mode; activation, % at 2 µM; 1% of 360,000 active; AID 504660; further: 0% is about no effect
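Inducible HEK293 T-REx D1 cells, force-coupled to calcium signalling, were plated at 4000 cells/well with tetracycline and held overnight at 30 C. After no-wash calcium dye loading, compound-evoked calcium rise over 180 s flagged agonists.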
The depositor's hits bear a star; · = no result given; ! = repeats disagree. Unless noted, no stated cut-off is given here; in the data, active means activation above about 30%; inactive means the rest.

SMILES | TRHR agonist | LDHA block | TRHR PAM | D1 antag | D1 potentiator | D1 agonist
O=C(c1nn(Cc2ccccc2)c(=O)c2ccccc12)N1CCN(c2ccccc2O)CC1 | · | 10.0 | · | · | · | ·
O=C(N/N=C/c1ccc([N+](=O)[O-])s1)c1ccccc1 | -0.9 | -62.8* | -3.0 | 20.5 | -1.9 | 7.3
Cc1ccc(N2CCN(c3ncnc4onc(-c5ccc(F)cc5)c34)CC2)c(C)c1 | -1.1 | -2.9 | -7.9 | -1.1 | -4.7 | -0.2
COc1ccc(C(=O)c2sc3nc(-c4ccc(OC)cc4)ccc3c2N)cc1 | 12.7 | -0.7 | 2.9 | -8.0 | -6.2 | 60.6*
Cc1ccc(C2C(C(=O)c3cccs3)=C(O)C(=O)N2c2nnc(C)s2)cc1 (stereo not given) | 55.6* | -1.7 | 0.5 | -21.4 | -2.5 | 140.8*
CC(=O)Oc1ccc(Cn2cnc3cc4ccccc4cc32)cc1 | 0.5 | 2.1 | 4.1 | -42.0* | -10.2 | 11.3
CC(C)n1c(SCC(=O)NCc2cccs2)nnc1-c1ccc2c(c1)OCCCO2 | · | 6.7 | · | · | · | ·
COCCCNC(=O)C1CCN(c2nc(C)cc(C)n2)CC1 | 0.7 | 1.0 | 36.5* | 24.0 | 0.7 | 1.9
FC(F)(F)c1ccc(-c2noc(CSc3nc4ccccc4o3)n2)cc1 | · | -0.4 | · | · | · | ·
Cc1ccc(S(=O)(=O)Nc2ccc3c(c2)CCCN3C(=O)c2cccs2)cc1 | -1.6 | -3.9 | -0.3 | -17.0 | -0.2 | 10.5
COc1ccc(OCCCCn2c(CO)nc3ccccc32)cc1 | 0.3 | -2.0 | -5.2 | -53.5* | -1.8 | 12.9
C#CC[N+]1(CC#Cc2ccc(C#CC[N+]3(CC#C)CCOCC3)cc2)CCOCC1 | 0.2 | 5.9 | 3.2 | -81.4* | -3.5 | 0.3
CS(=O)(=O)/C(C#N)=C/c1cccn1S(=O)(=O)c1ccccc1 | 0.0 | -4.6 | 0.4 | -15.8 | -4.5 | 2.9
COCCOc1ccc(C(=O)/C=C/c2ccc(O)cc2)cc1OC | · | -0.7 | · | · | · | ·
Cc1cccc(OCCCCn2c(CO)nc3ccccc32)c1 | 0.2 | -2.9 | 5.3 | -37.6* | -5.2 | 0.8
O=C(Cc1ccc(F)cc1)NNC(=O)c1ccc2[nH]c3c(c2c1)CCCC3 | · | 5.5 | · | · | · | ·
CCCNC(=O)c1ccccc1-c1ncc(-c2ccc(F)cc2)o1 | · | 0.9 | · | · | · | ·
CC(C)OP(=O)(c1ccc(N(C)C)cc1)C(Nc1ccccc1)c1ccccc1 (stereo not given) | -0.1 | -0.2 | -3.0 | -39.9* | -16.8 | -0.6
COc1cc(C(=O)/C=C/c2cc(Br)c(O)c(OC)c2)ccc1OCC(=O)O | · | 23.0 | · | · | · | ·
CN(CC(=O)NC(C)(C)C)C(=O)c1cc(=O)[nH]c2ccccc12 | · | 0.3 | · | · | · | ·
CCOc1ccc(CCNC(=O)CN2C(=O)NC3(CCCC3)C2=O)cc1OCC | 0.9 | -2.5 | -4.8 | -39.2* | -6.9 | 2.4
Cc1ccc(S(=O)(=O)N2CCC(C(=O)Nc3ccc(C)c(Cl)c3)CC2)cc1 | -0.9 | -7.2 | 5.9 | -39.0* | -5.0 | 14.4
C/C(=N/Nc1ccnc2cc(Cl)ccc12)c1ccc(N)cc1 | -0.8 | 4.0 | -3.0 | -41.9* | -8.0 | 11.5
CC(=O)N(c1nc(C)c(C(=O)Nc2ccc3cc[nH]c3c2)s1)C(C)C | · | -8.3 | · | · | · | ·
COc1ccc(NC(=O)Cn2c(C)cc3ccccc32)cc1 | · | -0.5 | · | · | · | ·
SMILES | TRHR agonist | LDHA block | TRHR PAM | D1 antag | D1 potentiator | D1 agonist
CC(OCC(O)CNCC1COc2ccccc2O1)c1ccc(Cl)cc1 (stereo not given) | 0.7 | -11.4 | 7.3 | -6.2 | -8.9 | 26.7
N#Cc1cccc(NC(=O)c2n[nH]c(=O)c3ccccc23)c1 | · | 6.5 | · | · | · | ·
C=CCc1cc(Cl)ccc1OCCOCCNC(C)CC (stereo not given) | -1.0 | -19.0 | -0.9 | 2.0 | -5.7 | 6.2
CCCCCCOC(=O)C[N+](C)(C)CCOC1CC2CCC1(C)C2(C)C (stereo not given) | -0.8 | 2.7 | -1.3 | 5.9 | -0.2 | 92.5*
CNc1nc(-c2cc(C)n(-c3c(C)n(C)n(-c4ccccc4)c3=O)c2C)cs1 | · | 12.1 | · | · | · | ·
Cc1ccnc(NC(=O)CCc2ncc(-c3ccccc3)o2)c1 | · | 8.7 | · | · | · | ·
O/N=C/c1ccc(OCc2ccc(Cl)cc2)cc1 | · | 6.4 | · | · | · | ·
CCN(C(=O)CSc1nc2ccccc2nc1Cc1ccccc1OC)c1ccccc1 | 0.0 | 4.1 | -6.0 | -44.7* | -0.4 | 3.0
O=C(c1ccc(C2SCCS2)cc1)N1CCN(Cc2ccc(Cl)cc2)CC1 | · | 2.5 | · | · | · | ·
COc1ccccc1-c1noc(CN2CCCc3c(C(=O)NC(C)C)cccc32)n1 | · | 1.5 | · | · | · | ·
CCOc1ccc2[nH]c(=O)c(CN(CC3CCCN3CC)C(=O)NCc3ccccc3)cc2c1 (stereo not given) | 0.1 | -5.5 | 2.2 | -50.3* | 4.9 | 2.7
COc1cc(C(=O)Nc2cnc3ccccc3c2)ccc1OC(F)F | · | -1.0 | · | · | · | ·
COc1ccc(-c2nn(CCC#N)cc2C(=O)Nc2cccc(C(=O)O)c2)cc1OC | 0.5 | -1.5 | 9.0 | -36.4* | -5.2 | 1.7
COc1ccc(CNCCC(c2ccc3c(c2)OCO3)c2ccccc2OC)cc1 (stereo not given) | 2.0 | 8.0 | 3.8 | 8.6 | -3.4 | 79.5*
Cn1c(=O)c(Nc2ccc(Cl)cc2)c2c3c(cccc31)C(=O)c1ccccc1-2 | 16.7 | -3.7 | -0.1 | 3.9 | 7.4 | 78.2*
CCC(C)NC(=O)Nc1cc(C(=O)NC)ccc1C (stereo not given) | · | -13.0 | · | · | · | ·
N#Cc1nc(-c2ccc(S(=O)(=O)N3CCCC3)cc2)oc1NCc1ccco1 | · | 5.0 | · | · | · | ·
CCc1ccc2oc(-c3cccc(NC(=O)COc4ccc([N+](=O)[O-])cc4)c3)nc2c1 | · | -4.9 | · | · | · | ·
O=C(c1ccco1)N(Cc1cccc([N+](=O)[O-])c1)c1ccc(Br)cc1 | -0.2 | -8.8 | 20.6 | -36.1* | -2.0 | 29.8
O=C(CNc1ccccc1)N/N=C/c1cc([N+](=O)[O-])ccc1N1CCCC1 | -0.9 | -5.3 | -16.4 | -30.6* | -8.7 | 2.0
C/C(=N/NC(=O)c1ccc2c(c1)OCCO2)c1ccc([N+](=O)[O-])cc1 | -0.8 | -8.4 | -3.5 | -52.0* | -7.8 | 1.2
CCCCNC(=O)NC(C(N)=O)C(N)=O | · | -6.4 | · | · | · | ·
O=C(OCC(=O)N1CCCCC1)c1cc2ccccc2cc1O | 0.0 | 9.3 | -2.5 | 9.2 | 3.8 | 2.5
Cc1cccc(CNC(=O)c2cccc(NC(=O)N3CCSc4ncccc43)c2)c1 | -0.4 | -1.7 | -4.8 | -34.9* | -4.1 | 1.2
Cc1cc(C)c(C#N)c(SCC2COc3ccccc3O2)n1 (stereo not given) | -0.8 | -1.2 | 2.1 | -5.1 | 1.3 | 37.6*
